# Compounds with a hit are over-represented: about 2.4% of the library has one in this group of screens.
# S2 tox = cell viability loss in ATXN counter-screen; S2 cells (HEK-293 line with an ATXN2-luciferase reporter) viability, CellTiter-Fluor protease fluorescence, 24 h; Potency, µM (doses to about 56.7 µM), hits mostly cytotoxic; 400,000 compounds, 0.49% hits; further: nearly all actives have a fitted effect of over 40% in size
# ATXN2 expr inh = reduces ATXN2 reporter expression in HEK-293 cells; HEK-293 ATXN2-luciferase reporter, luminescence, 24 h; Potency, µM (titrated, usually from 57 µM), most hits filed as inhibitors; 360,000 compounds, 0.72% hits; further: nearly all actives have a fitted effect of over 55% in size
#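 qHTS (up to 57 uM final) was run with 24 h compound exposure of reporter cells at 37 °C. Each well was multiplexed: SteadyGlo luminescence measured ATXN2-luciferase expression after a fluorogenic Gly-Phe-AFC viability readout (25 uM final).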
# TGFb SMAD3 inh = TGF-b pathway inhibition; 410,000 compounds, 1.2% hits; HepG2 CAGA-GFP TGF-b/SMAD3 reporter, GFP fluorescence, 18 h; TGF-beta stimulated, 500 pg/mL final; Potency, µM (doses to about 46.1 µM), most hits filed as inhibitors; AID 588855; further: nearly all actives have a fitted effect of over 65% in size
#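 Smad-responsive CAGA-GFP expression was quantified in HEPG2 cells exposed to compounds and 500 pg/mL final TGF-beta for 18 h at 37 degrees C; unstimulated wells defined full inhibition.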
# HepG2 viability = counter-screen for TGF-b inhibitors: cytotoxicity in HepG2 cells. HepG2 CAGA-GFP viability, ATP luminescence, 18 h. AID 588856. Potency, µM (top dose mostly 46.1 µM), usual class: cytotoxic. 410,000 compounds, 0.76% hits
#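 HepG2 CAGA-GFP cells (1000/well, DMEM with 1% FBS) received compound, then TGF-beta at 500 pg/mL final, and were incubated 18 hours at 37 degrees C. Viability was read by CellTiter-Glo luminescence. Media-only wells were set as complete cell-killing and DMSO as no toxicity.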
# Apoferritin bind = binds horse apoferritin like a general anesthetic; apoferritin/1-aminoanthracene competitive binding, fluorescence; Potency, µM (top dose mostly 77.5 µM), usual class: inhibitors; 350,000 compounds, 0.074% hits; AID 485281; further: nearly all actives have a fitted effect of over 20% in size
# Target sequence (P02791 2-175 limits assumed): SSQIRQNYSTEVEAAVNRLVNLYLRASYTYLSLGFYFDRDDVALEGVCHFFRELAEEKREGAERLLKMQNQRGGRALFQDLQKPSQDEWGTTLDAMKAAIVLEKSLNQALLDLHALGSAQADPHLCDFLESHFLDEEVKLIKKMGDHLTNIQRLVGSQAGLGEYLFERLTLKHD
#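 Read-out: endpoint 1-AMA fluorescence, excitation 380 nm and emission 535 nm, after compounds sit 10 min at room temperature with 10 uM horse-spleen apoferritin in 50% saturated 1-AMA/PBS. Values come from four-parameter Hill fits.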
# Numbers stand for hits; 0 = inactive; ? = inconclusive; - = no result shown; ! = repeats disagree. The call rests on the fitted dose curve; in most records, active means well fitted curve in the direction sought with a large enough effect; inconclusive means small, poorly fitted or top-dose-only effect, or another doubt; inactive means no such curve, though single readings can be large; an effect the other way counts as inactive or inconclusive.
SMILES,S2 tox,ATXN2 expr inh,TGFb SMAD3 inh,HepG2 viability,Apoferritin bind
CC(C)Cc1ccc(S(=O)(=O)N2CCN(Cc3noc(CCC(=O)N4CCCCC4)n3)CC2)cc1,-,-,11.2µM,0,0
COc1cccc2c1cc1c(=O)n(CC(=O)NC3CC3)nc(C)n12,-,-,0,0,0
CC12CCC3C(CCC4CC(O)CCC43C)C1CC=C2c1ccccc1 (stereo not drawn),-,-,-,-,0
Cc1cccc(-c2nc(SCC(=O)N(C)c3ccccc3)c3c(=O)n(C)c(=O)n(C)c3n2)c1,?,0,0,0,0
COc1ccccc1N(C)c1cc2c(c3c1ccn3C)C1CCC2O1 (stereo not drawn),?,0,16µM,0,-
Cc1ccn2c(CC(C)(C)C)c(-c3ccc(F)cc3)nc2c1,25µM,?,?,0,-
Cc1ccc(-n2nc3c(=O)n(CC(=O)NCCc4ccco4)nc(C)c3c2C)cc1,0,0,22µM,0,?
CCCCCCOc1ccc(/C(C)=N/NC2=NCCN2)cc1[N+](=O)[O-],18µM,-,?,20µM,?
COc1ccccc1C1CN(Cc2cn(C)nc2C)Cc2ccccc2O1 (stereo not drawn),0,-,-,-,-
CCC(=O)N[C@H]1CC[C@H](C(=O)N(C)c2ccc(-c3nc4ccccc4o3)cc2)C1,-,0,-,-,-
COc1cc(=O)n2c(c1C(=O)NC(C)c1ccco1)CCN(C(=O)c1cc(C)cc(C)c1)CC2 (stereo not drawn),0,-,-,-,-
O=S(=O)(NCC(c1cccs1)S(=O)(=O)c1ccccc1)c1ccc(F)cc1 (stereo not drawn),-,-,4µM,0,0
Clc1ccc(/C=C/c2nc3ccccc3[nH]2)cc1,?,?,0,11µM,0
O=c1c2ccccc2sn1-c1cccc(Cl)c1,25µM,0,?,0,-
O=c1cc(C(F)(F)F)nc(SC/C=C/c2ccccc2)[nH]1,0,-,14µM,0,0
CCOC(=O)N1CCN([N+]([O-])=NOc2cc(O/N=[N+](\[O-])N(CC)CC)c([N+](=O)[O-])cc2[N+](=O)[O-])CC1,-,-,0,0,0
CCOC(=O)C1CCN(S(=O)(=O)c2ccc3[nH]c4c(c3c2)CCCC4)CC1,0,0,0,0,0
COc1ccc(OC)c2nc3c(C(=O)NCCN(C)C)cccc3nc12,?,?,?,0,-
O=C(Nc1ccc(S(=O)(=O)N2CCCCC2c2cccnc2)cc1)c1ccc(Br)cc1 (stereo not drawn),11µM,14µM,0,0,0
Cn1nc(-c2ccc(Cl)cc2)c2cc(C(=O)NCCCN3CCCC3)sc21,18µM,20µM,0,0,0
CC(=O)Nc1ccc(N(CC(O)Cn2c3ccccc3c3ccccc32)S(=O)(=O)c2ccc(C)cc2)cc1 (stereo not drawn),0,?,14µM,0,0
O=C(OCc1cn([C@H]2CN(CC3CCCCC3)[C@@H](c3ccc(Cl)cc3)C[C@@H]2O)nn1)c1ccccc1,-,?,18µM,13µM,-
COc1ccc(CC2S/C(=N/N=C/c3ccccc3O)NC2=O)cc1 (stereo not drawn),?,?,7.9µM,0,0
CC(C)Oc1ccc(C(=O)NCC2Cc3cc(F)cc(-c4cnccn4)c3O2)cc1 (stereo not drawn),0,-,-,-,-
COc1ccc(/C=C/C(=O)N2CC(C)OC(C)C2)cc1OC (stereo not drawn),0,-,0,0,0
SMILES,S2 tox,ATXN2 expr inh,TGFb SMAD3 inh,HepG2 viability,Apoferritin bind
CCc1nn(CCCC(=O)NC2CCCCC2C)c(=O)c2cc3occc3n12 (stereo not drawn),0,-,?,0,-
CC1(C(=O)NS(=O)(=O)C2CC2)CCN(C(=O)COc2ccc(Cl)cc2Cl)C1 (stereo not drawn),0,0,0,0,-
COc1ccc(C(=O)NCCn2cc(SCC(=O)Nc3cccc(C)c3)c3ccccc32)cc1,?,?,?,0,0
O=C(Nc1ccc2nc(SCCOc3ccccc3Cl)sc2c1)c1cccs1,-,-,0,0,0
C[C@H](CO)N1C[C@H](C)[C@@H](CN(C)Cc2ccc(Cl)c(Cl)c2)Oc2c(NC(=O)Cc3ccccc3)cccc2C1=O,14µM,28µM,?,0,-
Clc1ccc(-c2nc3cnccn3c2Nc2ccc3c(c2)OCO3)cc1,0,0,?,0,0
Cc1cccc(C)c1-c1ccc(CN2C(CC(C)C)C(=O)N(Cc3cn(CC4CCCCC4)nn3)CCS2(=O)=O)cc1 (stereo not drawn),35µM,?,?,11µM,-
Cc1cc(NC(=O)CCS(=O)(=O)c2nc(-c3ccccc3)cc(C(F)(F)F)n2)no1,20µM,?,?,0,0
O=Cc1cccc(C=O)c1,-,-,0,0,-
COCc1c(C(=O)N2CCN(C)CC2)cnn1-c1ncc2c(n1)-c1ccccc1CCC2,0,-,-,-,-
COc1cc(-c2cnc3ccccc3c2)cc2c1OCCN(C(=O)Cn1nccc1C)C2,0,-,-,-,-
Cc1ccc(Cc2c(-c3ccc(Cl)cc3)nc3cc(C)ccn23)cc1,?,0,0,0,-
Cn1ccc2c(N(Cc3ccccc3)Cc3ccccc3)cc3c(c21)C1CCC3O1 (stereo not drawn),0,0,10µM,0,-
COc1cc2c(cc1OC)C(C)N(C(=O)c1cc3c(s1)-c1ccccc1OC3)CC2 (stereo not drawn),?,25µM,11µM,0,0
COc1ccc2c(c1)c(CC(=O)Nc1cccc(S(N)(=O)=O)c1)c(C)n2C(=O)c1ccc(Cl)cc1,?,?,15.8µM,0,0
CCCN(CCC)c1ccc(/C=C/c2ccnc3ccccc23)cc1,-,-,0,10µM,-
C=C1C(=O)OC2C=C(CO)CCC=C(CO)CC(OC(=O)C(C)C)C12 (stereo not drawn),?,?,15.8µM,0,-
COc1cc(C=O)cc(OC)c1[N+](=O)[O-],-,-,0,0,-
CC1CCCC(C)N1C(=O)COc1cccc(Oc2ccccc2)c1 (stereo not drawn),0,0,0,0,-
CC1CCCC(C)N1C(=O)Cc1ccccc1 (stereo not drawn),0,0,0,0,13µM
COc1cccc(CC2(CO)CCCN(Cc3cc4ccccc4[nH]3)C2)c1 (stereo not drawn),0,0,11µM,0,0
COc1cc2c3nnc(-c4ccccc4)c-3cn(Cc3ccc(F)cc3)c2cc1OC,-,?,0,22µM,0
CCOC(=O)C1C(C(=O)OC)=C(c2ccc(OC)cc2)c2ccc(OC)cc2N1S(=O)(=O)C(F)(F)F (stereo not drawn),0,0,?,0,0
CCOC(=O)c1c(C)[nH]c(C)c1S(=O)(=O)N1CCCC(C(=O)Nc2ccc(F)cc2F)C1 (stereo not drawn),0,0,?,0,0
CC1=C(SCc2ccccc2)C(=O)c2ccccc2C1=O,?,?,7.9µM,13µM,-
CSc1nnc(CNC(=O)c2cccc3ccccc23)n1-c1ccccc1C,0,-,-,-,-
C=C(C)C(=O)OCC(O)CO (stereo not drawn),0,0,-,-,-

# From PubChem BioAssay
